# eIF4E-4G inh – eIF4E/eIF4G interaction inhibition in translation initiation; P63073+Q04637; TR-FRET eIF4E-eIF4GI(517-606) binding, 2 h; inhibition, % at 21.7 µM; 0.37% of 220,000 active; AID 782;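 active means inhibition above about 30%, limit read from the data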
# Mcl-1 Bim block – human Bim-Mcl-1 interaction inhibition; 0.1% of 190,000 active; inhibition, % at 10 µM; AID 1009; Bead-based flow cytometry, Bim peptide-Mcl-1 binding; in the data active means inhibition above about 40%
# Target sequence (Q07820 whole entry, looked up): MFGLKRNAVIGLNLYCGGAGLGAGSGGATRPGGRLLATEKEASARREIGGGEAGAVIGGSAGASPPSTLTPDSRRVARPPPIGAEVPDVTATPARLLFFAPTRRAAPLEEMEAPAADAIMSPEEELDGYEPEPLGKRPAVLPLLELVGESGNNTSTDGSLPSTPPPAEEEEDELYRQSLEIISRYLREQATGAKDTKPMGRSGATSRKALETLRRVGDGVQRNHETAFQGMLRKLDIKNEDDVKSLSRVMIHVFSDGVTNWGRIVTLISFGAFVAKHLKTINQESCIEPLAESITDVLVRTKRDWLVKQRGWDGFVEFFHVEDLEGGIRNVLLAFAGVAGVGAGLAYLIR
# Mcl1 Noxa PPI – Mcl-1/Noxa interaction inhibition; TR-FRET Mcl-1/Noxa peptide binding, 2 h; inhibition, % at 21.7 µM; 1.5% of 220,000 active; AID 1022;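 active means compounds that cut the protein-peptide binding signal by more than 50% relative to plate controls in a single-dose test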;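 further: His-tagged Mcl-1 with rhodamine Noxa BH3 peptide and terbium anti-His antibody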
# MCL1-BIM inh – inhibitors of human MCL1 binding to BIM-BH3 peptide | Q07820 | GST-MCL1 / FITC-Bim-BH3 fluorescence polarization | inhibition, % at 10.9 µM | 0.68% of 320,000 active | AID 2057;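 active means inhibition above the mean inhibition of all tested compounds plus 3 SD, set per campaign, cut at about 40% in these data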;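 further: higher means more loss of mP so more displacement of Bim peptide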
# Mcl1 Bid PPI – Mcl-1/Bid interaction inhibition; inhibition, % at 21.7 µM; Q07820; 0.97% of 220,000 active; TR-FRET Mcl-1/Bid-Dy647 peptide binding, 1536-well;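 active means compounds that cut the binding signal by more than half at the single screening dose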;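 further: His-tagged Mcl-1 with europium anti-His antibody binding Bid BH3 peptide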
# 14-3-3 Bad PPI – disrupts binding of bovine 14-3-3 zeta to phospho-Bad peptide; P63103; TR-FRET 14-3-3zeta/Dy647-pBad peptide displacement, 1 h; inhibition, % at 21.7 µM; 0.71% of 220,000 active;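 active means inhibition above about 70%, limit read from the data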
# Target sequence (P63103 whole entry, looked up): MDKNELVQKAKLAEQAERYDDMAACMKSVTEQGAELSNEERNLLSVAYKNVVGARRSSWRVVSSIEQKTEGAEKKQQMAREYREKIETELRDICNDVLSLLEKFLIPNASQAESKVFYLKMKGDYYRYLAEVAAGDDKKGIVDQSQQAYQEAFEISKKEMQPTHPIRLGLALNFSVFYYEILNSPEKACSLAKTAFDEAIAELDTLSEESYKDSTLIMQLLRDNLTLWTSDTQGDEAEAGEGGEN
# Numbers stand for hits; – = inactive; · = no result shown; [ ] = remark or other dose. Most compounds without a hit are left out; they make up all but 2.6% or so of the library.
SMILES,eIF4E-4G inh,Mcl-1 Bim block,Mcl1 Noxa PPI,MCL1-BIM inh,Mcl1 Bid PPI,14-3-3 Bad PPI
CC(=O)Oc1ccc(/C(C)=N\N2CCN(Cc3ccc(Cl)cc3)CC2)cc1,·,·,·,–,·,·
CC(C)c1ccc(C(C(=O)NC2CCCC2)N(C(=O)c2csnn2)C2CC2)cc1 (configuration not stated),·,·,·,–,·,·
COC(=O)c1cc(=O)n(-c2ccc(C(F)(F)F)cc2)[nH]1,–,·,–,–,–,–
COc1cccc(OC)c1C(=O)N1CCN(Cc2ccc3c(c2)OCO3)CC1,–,–,–,–,–,97[fluorescence artefact?]
O=C(N=Nc1c(O)[nH]c2ccc(F)cc12)c1ccc(NS(=O)(=O)c2cccs2)cc1,·,·,·,–,·,·
O=C(Cc1cccc(NC(=O)C2CCCN(C(=O)C3CCCCC3)C2)c1)Nc1cccc(C(=O)N2CCCC2)c1 (configuration not stated),·,·,·,–,·,·
O=C(CCn1c(=S)oc2ccccc21)Nc1cc([N+](=O)[O-])ccc1F,·,·,·,–,·,·
O=C(Nc1ccccc1)NC1CCCc2ccccc21 (configuration not stated),–,–,–,–,–,–
CC(=O)NC1C(=O)N=C(SCc2ccccc2)NC1=O (configuration not stated),–,–,–,–,–,–
O=C(N=C1c2ccccc2CN1c1ccc(F)c(F)c1)c1cccnc1,–,–,–,–,–,71.5
CC(O)CN(CCC(N)=O)CCC(N)=O (configuration not stated),–,–,–,–,52,–
COc1cccc(NC(=O)COC(=O)/C=C/c2c(C)nn(-c3ccccc3)c2C)c1,·,·,·,–,·,·
COc1cc(/C=C(\C#N)c2nc(-c3cc4ccccc4oc3=O)cs2)ccc1O,–,–,59,–,64,–
CCCCOc1ccc(C(=O)NCC(=O)NCCOc2ccccc2OC)cc1,·,·,·,–,·,·
COc1cc(OC)cc(C(=O)N(CCCN2C(=O)c3cccc4cccc(c34)C2=O)c2cccc(OC)c2)c1,–,–,–,–,84,–
CNS(=O)(=O)c1ccc2nc(NC(=O)c3ccc(N4C(=O)CCC4=O)cc3)sc2c1,–,–,60.1,–,–,–
O=C(/C=C/c1ccc(Br)o1)Nc1nnc(C2CC2)s1,–,·,62,–,–,–
Cc1c(C)c2c(c(C)c1O)CCC(C)(C(=O)O)O2 (configuration not stated),·,·,·,–,·,·
CCCCSc1cc(C)nc(N)n1,–,·,–,–,78.8,–
C=CCn1c(C)cc(-c2csc(N)n2)c1C,–,–,–,–,–,–
CCn1cc(C(=O)Nc2ccc(-n3cnnn3)c(OC)c2)c(=O)c2ccc(C)nc21,–,–,58.0,·,–,–
NC(=O)CSc1nc2ccc([N+](=O)[O-])cc2[nH]1,–,–,–,–,–,–
Cc1nnc(NC(=O)NC(C)N2C(=O)C3C4C=CC(C4)C3C2=O)s1 (configuration not stated),–,–,–,–,–,–
Cc1ccc2cc(/C=N/NC(=O)c3ccccc3O)c(Cl)nc2c1,–,–,64,–,–,–
Cc1ccc(-c2cc(C(=O)NC3=NCCS3)c3cc(Br)ccc3n2)o1,–,–,102,–,51,–
SMILES,eIF4E-4G inh,Mcl-1 Bim block,Mcl1 Noxa PPI,MCL1-BIM inh,Mcl1 Bid PPI,14-3-3 Bad PPI
C=CCN(c1ccccc1)S(=O)(=O)c1cccc(C(=O)O)c1,–,–,–,–,–,70
Cc1ccc(/C=C2/SC(=S)N(c3ccc(S(=O)(=O)Nc4nccs4)cc3)C2=O)cc1,–,·,56,–,–,–
CCn1c(=O)c2cc(C(=O)N3CCN(C(=O)c4ccco4)CC3)sc2c2ccccc21,–,–,–,·,–,–
COc1cccc(N2CCN(C(=O)NC3CCCCC3)CC2)c1,–,–,–,–,94.0,–
CNc1nc2ccccc2n1/N=C/c1cccc(OC)c1OC,–,57,–,–,–,–
NC(=S)N/N=C/c1ccc(-c2ccc([N+](=O)[O-])cc2)o1,–,–,52,–,–,–
CN(C)c1ccc(CNCCC2CCOC(C)(C)C2)cc1 (configuration not stated),–,–,–,–,–,92
CC1(C)CCN(Cc2ccccc2)C1CC#N (configuration not stated),–,–,–,–,–,71.3
NS(=O)(=O)c1ccc(NC(=O)Cn2nc(C(=O)O)c3ccccc3c2=O)cc1,·,·,·,–,·,·
Cc1sc2c(c1C)CN(CCN1CCOCC1)CN2C(=O)c1ccccc1,–,–,–,–,–,–
Cc1[nH]n(-c2ccccc2)c(=O)c1N=Nc1cccc(C(=O)O)c1,·,·,·,–,·,·
CC1(C)Cc2cccc(OCC(=O)OCC(=O)Nc3cccc(S(N)(=O)=O)c3)c2O1,–,·,–,–,92.6,–
Cc1ccc(-n2c(=O)c3cc4c(=O)n(-c5ccc(C)c(C)c5)c(=O)c4c(C(=O)c4ccc(C(=O)O)cc4)c3c2=O)cc1C,63.8,·,95.4,–,101.5,–
Cc1cccn2c(=O)c3cc(C#N)c(=NC(=O)c4ccccc4)n(Cc4ccco4)c3nc12,·,·,·,–,·,·
FC(F)(F)c1ccccc1CN1CCC(Cc2ccccc2)CC1,·,·,·,–,·,·
COC(=O)c1ccc(Sc2ccc(C)cc2)c(N)c1,–,–,–,–,–,–
CCCCNC(=O)c1cc2c(=O)n3cccc(C)c3nc2n(Cc2ccccc2)c1=N,–,–,–,–,–,74.8
Cc1cc(NC(=O)CSc2ncn[nH]2)no1,–,–,–,–,–,–
Cc1cc(Cl)ccc1-n1c(-c2cccnc2)n[nH]c1=S,–,·,59,–,–,–
Cn1ccnc1C(=O)c1cccc([N+](=O)[O-])c1,–,–,–,–,–,90.7
COc1ccc(-c2ccc(NCCN3CCOCC3)nn2)cc1OC,·,·,·,–,·,·
COc1ccc(OCC(=O)OCC(=O)Nc2ccc3[nH]c(=O)[nH]c3c2)cc1,·,·,·,–,·,·
COc1cc(NCCC(=O)c2cccs2)c(OC)cc1Cl,–,–,86,–,–,–
Cc1ccc(C)c(NC(=O)CSc2nc(=O)n(CCN3CCOCC3)c3c2CCCC3)c1,·,·,·,–,·,·
O=C(CN1C(=O)NC2(CCCCCCC2)C1=O)N1CCc2ccccc2C1,–,–,–,–,–,–
SMILES,eIF4E-4G inh,Mcl-1 Bim block,Mcl1 Noxa PPI,MCL1-BIM inh,Mcl1 Bid PPI,14-3-3 Bad PPI
FC(F)(F)c1ccc(Cl)c(N/N=C/c2ccc(N3CCOCC3)s2)c1,–,–,67.4,–,–,–
CC(=O)c1ccc2noc(-c3ccc(Cl)cc3)c2c1,–,–,–,–,–,–
Cc1ccc(NC(=O)C2CCN(S(=O)(=O)c3ccc4c(c3)NC(=O)C(C)S4)CC2)cc1Cl (configuration not stated),·,·,·,–,·,·
CCOc1ccccc1NC(=O)CSc1nnc2ccc(-c3cccnc3)nn12,–,40.0,–,–,–,–
CC1CCc2sc(C(=O)Nc3ccc(N4CCOCC4)cc3)cc2C1 (configuration not stated),–,–,52.5,–,–,–
Cc1ccc(S(=O)(=O)N[C@H](C(=O)Oc2ccc3c(C(F)(F)F)cc(=O)oc3c2)c2ccccc2)cc1,–,–,–,45.3,–,–

# Screening results (PubChem BioAssay)
